The target in the experiment is T1, CRBN, Q96SW2.
T1 chain: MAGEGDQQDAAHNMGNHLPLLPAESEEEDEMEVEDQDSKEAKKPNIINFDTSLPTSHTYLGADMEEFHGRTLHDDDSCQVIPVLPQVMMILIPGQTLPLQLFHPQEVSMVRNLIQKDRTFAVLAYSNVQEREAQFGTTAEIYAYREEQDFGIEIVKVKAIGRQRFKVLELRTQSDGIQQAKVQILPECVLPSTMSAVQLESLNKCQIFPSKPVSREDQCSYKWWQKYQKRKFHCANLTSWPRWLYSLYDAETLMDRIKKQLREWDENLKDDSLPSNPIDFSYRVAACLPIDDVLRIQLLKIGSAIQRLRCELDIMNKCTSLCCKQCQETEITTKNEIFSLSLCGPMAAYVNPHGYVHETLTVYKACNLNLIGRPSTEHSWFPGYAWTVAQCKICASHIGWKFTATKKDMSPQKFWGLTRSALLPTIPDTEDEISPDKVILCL
As to the kind of experiment: log2 fold change of degron read counts, EGFP-low vs EGFP+ sorted cells (limma voom), compound-induced degradation; higher = more compound-induced degradation of the degron-EGFP fusion; degrons are variants of IKZF1/3 zinc finger 2; compound dose not given here. To be noted: Jurkat, 18 h.

Setting [1] is: compound: compound 19 (5-tert-butyl-thalidomide).
Setting [2] is: compound: compound 22 (5-morpholino-thalidomide).
Setting [3] is: compound: compound 33 (diphenyl IMiD analogue).

In all, about 8,300 sequences were measured (“log2 fold change of degron read counts, EGFP-low vs EGFP+ sorted cells (limma voom), compound-induced degradation”: median about -1.1, highest 2% from about 3.2 on). This is one part of a sample in which the highest values are shown more often than they occur.
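Note: pooled lentiviral library of zinc finger degron-EGFP fusions in mCherry-positive Jurkat cells, FACS-sorted after compound exposure, with degron abundance counted by next-generation sequencing.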

On to LACEICGFLCTQKGNLLRHIKL [46L_47A_49E_50I_52G_53F_54L_55C_67L_, Q9UKT9], for which the “log2 fold change of degron read counts” value was 0.343 under setting [1], -0.688 under setting [2], -1.12 under setting [3] and -0.901 (compound: thalidomide).

In the case of FGCDICGAFFTQKGNLLRHIKL [46F_47G_49D_50I_52G_53A_54F_55F_67L_, Q9UKT9], the “log2 fold change of degron read counts” value by setting is: under setting [1], 0.984; under setting [2], -0.922; under setting [3], 1.74; (compound: thalidomide) -1.18.

For FECPICGHKFTQKGNLLRHIKL [46F_47E_49P_50I_52G_53H_54K_55F_67L_, Q9UKT9], the “log2 fold change of degron read counts” value by setting is: under setting [1], -3.48; under setting [2], -2.51; under setting [3], -2.67; (compound: thalidomide) -1.19.

For FDCEICGRLFTQKGNLLRHIKL [46F_47D_49E_50I_52G_53R_54L_55F_67L_, Q9UKT9], the “log2 fold change of degron read counts” value reads like this: under setting [1], -2.24; under setting [2], -1.71; under setting [3], -0.0163; (compound: thalidomide) -0.815.

FWCDICGATFTQKGNLLRHIKL [46F_47W_49D_50I_52G_53A_54T_55F_67L_, Q9UKT9]: the “log2 fold change of degron read counts” value runs as follows: under setting [1], 2.74; under setting [2], 3.05; under setting [3], 0.604; (compound: thalidomide) -1.08.

Regarding FGCEICGREFTQKGNLLRHIKL [46F_47G_49E_50I_52G_53R_54E_55F_67L_, Q9UKT9], the “log2 fold change of degron read counts” value was -2.14 under setting [1], -2.75 under setting [2], -2.14 under setting [3] and -2.84 (compound: thalidomide).

As for FCCEICGAFFTQKGNLLRHIKL [46F_47C_49E_50I_52G_53A_54F_55F_67L_, Q9UKT9], the “log2 fold change of degron read counts” value was 0.678 under setting [1], -0.0744 under setting [2], 1.4 under setting [3] and -0.2 (compound: thalidomide).

FTCEICGARFTQKGNLLRHIKL [46F_47T_49E_50I_52G_53A_54R_55F_67L_, Q9UKT9]: the “log2 fold change of degron read counts” value is, setting by setting: under setting [1], 1.84; under setting [2], 3.12; under setting [3], 1.85; (compound: thalidomide) 3.23.

FECEICGARFTQKGNLLRHIKL [46F_47E_49E_50I_52G_53A_54R_55F_67L_, Q9UKT9]: the “log2 fold change of degron read counts” value is 1.13 under setting [1], -0.528 under setting [2], 1.59 under setting [3] and 3.55 (compound: thalidomide).

For FWCEICGARFTQKGNLLRHIKL [46F_47W_49E_50I_52G_53A_54R_55F_67L_, Q9UKT9], the “log2 fold change of degron read counts” value runs as follows: under setting [1], 3.43; under setting [2], 3.51; under setting [3], 1.48; (compound: thalidomide) 1.46.

Consider FECEICGALFTQKGNLLRHIKL [46F_47E_49E_50I_52G_53A_54L_55F_67L_, Q9UKT9], for which the “log2 fold change of degron read counts” value was -2.06 under setting [1], -1.77 under setting [2], 0.784 under setting [3] and 1.34 (compound: thalidomide).

Turning to FACEICGAFFTQKGNLLRHIKL [46F_47A_49E_50I_52G_53A_54F_55F_67L_, Q9UKT9], the “log2 fold change of degron read counts” value by setting is: under setting [1], 2.61; under setting [2], 0.556; under setting [3], -0.131; (compound: thalidomide) -0.84.

As for FWCEICGALFTQKGNLLRHIKL [46F_47W_49E_50I_52G_53A_54L_55F_67L_, Q9UKT9], the “log2 fold change of degron read counts” value by setting is: under setting [1], 2.93; under setting [2], 2.99; under setting [3], 2.06; (compound: thalidomide) -0.0847.

As for FFCEICGARFTQKGNLLRHIKL [46F_47F_49E_50I_52G_53A_54R_55F_67L_, Q9UKT9], the “log2 fold change of degron read counts” value runs as follows: under setting [1], 3.53; under setting [2], 3.66; under setting [3], 1.66; (compound: thalidomide) 1.89.

Turning to FYCEICGAFFTQKGNLLRHIKL [46F_47Y_49E_50I_52G_53A_54F_55F_67L_, Q9UKT9], the “log2 fold change of degron read counts” value by setting is: under setting [1], 3.38; under setting [2], 3.27; under setting [3], 2.4; (compound: thalidomide) -0.228.

As to FHCPICGHSFTQKGNLLRHIKL [46F_47H_49P_50I_52G_53H_54S_55F_67L_, Q9UKT9], the “log2 fold change of degron read counts” value is, setting by setting: under setting [1], -2.13; under setting [2], -1.94; under setting [3], -1.36; (compound: thalidomide) -2.32.

Turning to FDCNQCGRHFTQKGNLLRHIKL [46F_47D_49N_50Q_52G_53R_54H_55F_67L_, Q9UKT9], the “log2 fold change of degron read counts” value under setting [1] was -2.61, the “log2 fold change of degron read counts” value under setting [2] was -2.91, the “log2 fold change of degron read counts” value under setting [3] is -2.55 and the “log2 fold change of degron read counts” value (compound: thalidomide) is -2.64.

With FFCEQCGAIFTQKGNLLRHIKL [46F_47F_49E_50Q_52G_53A_54I_55F_67L_, Q9UKT9], the “log2 fold change of degron read counts” value is -0.0994 under setting [1], 0.676 under setting [2], -1.15 under setting [3] and -1.09 (compound: thalidomide).

Values taken from the supplement of paper PMC12645437, “Orthogonal IMiD-Degron Pairs Induce Selective Protein Degradation in Cells” (ACS Chemical Biology, 2025).
